From the supplement of paper PMC5499739
Whole data set: some 16,000 sequences, median “Z-score” near -0.37, cut for the highest 2% near 3.2. Shown is part of a subset that was picked to be rich in the highest values.

System: RBM10 RRM1-ZnF (GST-tagged construct)
Experiment: RNAcompete 7-mer binding Z-score; higher = stronger binding preference
Protocol: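 RNAcompete: 20 pmol GST-tagged RBM10 RNA-binding constructs were incubated with a designed RNA pool of about 241,000 sequences up to 41 nt (1.5 nmol) on glutathione beads for 30 min at 4 °C and washed. Bound RNAs were identified by microarray hybridisation. Each RNA 7-mer is scored by a one-sided Z-score of its enrichment, computed over probes that contain the 7-mer within longer pool sequences.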

| Sequence | RNAcompete 7-mer binding Z-score |
| --- | --- |
| AAGGUGC | 2.39 |
| GUUGGGG | 4.26 |
| AAGCAUG | -0.035 |
| CAGGUGA | 1.49 |
| ACUAUCU | -0.759 |
| GGUAAAG | 3.32 |
| GGGGUAC | 2.57 |
| GUAUGUG | 1.07 |
| AGAGGGU | 2.22 |
| UGGGAUG | 3.61 |
| CAUCACC | -0.795 |
| UGGCGGU | 1.49 |
| UGCGACA | -0.145 |
| AAACCAA | -0.548 |
| UUGGUUG | 0.917 |
| UCUGGGU | 0.81 |
| GGGGGCA | 2.92 |
| AUGGGAG | 3.64 |
| AGGGAGG | 3.68 |
| GGUAGGA | 3.4 |
| GAACCAG | -0.0934 |
| GGGGAUA | 3.45 |
| AAAGUCC | -0.561 |

| Sequence | RNAcompete 7-mer binding Z-score |
| --- | --- |
| GGGGGUC | 2.18 |
| AUGGAUG | 3.28 |
| CCACUCU | -0.711 |
| GAAGGCU | 0.621 |
| AAACUAG | -0.327 |
| GGGGGCU | 2.22 |
| AGGAACC | -0.139 |
| AAACCCA | -0.701 |
| GGGGCGG | 2.7 |
| UGGUGAU | 1.2 |
| GGGAGAU | 2.7 |
| UUAUACA | -0.542 |
| CACUCGC | -0.604 |
| CAGGAAA | 0.94 |
| UGAAAAG | 0.381 |
| AACCGCG | -0.353 |
| CAAUUAA | -0.633 |
| UUCACGG | -0.448 |
| UUUCGUC | -0.811 |
| CUAUGGU | -0.116 |
| CAAGGUG | 1.76 |
| CGAGGGA | 2.84 |
| CGACUUC | -0.785 |

| Sequence | RNAcompete 7-mer binding Z-score |
| --- | --- |
| CAACGAU | -0.409 |
| GGUGAGA | 2.57 |
| CGAAGGG | 2.43 |
| GCCGCGA | -0.422 |
| GUUAGGU | 1.86 |
| ACGGUUG | 1.78 |
| CGUGGUG | 1.52 |
| UAAGGCG | 1.03 |
| CAGGAGA | 1.93 |
| UGGGGUU | 3.29 |
| UGGUGGC | 1.8 |
| CCGCACC | -0.509 |
| CCUACCU | -0.766 |
| UGGAUAG | 2.48 |
| AGGGCAG | 2.11 |
| GCUCCCA | -0.574 |
| AUGGGGC | 2.81 |
| GGUUACA | 1.26 |
| AACGGGG | 3.45 |
| GUCGUAG | 0.056 |
| UGUGUGG | 1.89 |
| GUGGUAG | 2.2 |
| AGGGAAG | 4.53 |

| Sequence | RNAcompete 7-mer binding Z-score |
| --- | --- |
| GCGGGGA | 3.67 |
| AGGGUGA | 4.19 |
| CUCGUGC | -0.789 |
| CAGCGGG | 2.5 |
| GGGAGCC | 0.917 |
| UCGCACU | -0.565 |
| UGGGGCG | 2.54 |
| GUUCUGU | -0.431 |
| AGGUAAA | 1.82 |
| CAUGGAA | 1.1 |
| AGAAGGG | 3.86 |
| ACAUCCC | -0.587 |
| CACCCUC | -0.578 |
| GGAAUGG | 4.85 |
| GCAGGGU | 3.43 |
| AAACCCC | -0.597 |
| AAUGGGA | 4.35 |
| GUGGGCC | 1.46 |
| UUUUCUU | -0.772 |
| UAAGGGA | 3.27 |
| GUUCUAA | -0.552 |
| GCACACU | -0.295 |
| CAUGAGG | 1.03 |

| Sequence | RNAcompete 7-mer binding Z-score |
| --- | --- |
| CGGUGAG | 1.42 |
| UCUGGGG | 1.39 |
| GAUAUAU | -0.178 |
| UACGGAA | 0.699 |
| AGGGAAA | 4.7 |
| UGGAUGC | 1.17 |
| AGCUGUU | -0.737 |
| GGGGAGC | 2.29 |
| UUCAAAU | -0.607 |
| CAGGUAG | 2.32 |
| UUUGACC | -0.88 |
| CCUUGUA | -0.733 |
| GUGUGGA | 2.98 |
| AGGGUUA | 3.55 |
| AAGUGGG | 3.73 |
| AAGGAAU | 2.28 |
| AGAUAAA | 0.0463 |
| GAUGGGC | 2.15 |
| UGCCGAC | -0.652 |
| AUUUAUC | -0.691 |
| GCGGUUA | 1.32 |
| CGGCUUG | -0.324 |
| GCAGGAA | 1.77 |

| Sequence | RNAcompete 7-mer binding Z-score |
| --- | --- |
| AACGCUG | -0.5 |
| CAAGGGG | 2.79 |
| GGUAGCG | 1.67 |
| GGGGGAG | 3.22 |
| CUGGGAA | 1.47 |
| AAGGGGG | 4.31 |
| ACUCUCG | -0.785 |
| GGGGCGU | 2.64 |
| GGAAGGA | 4.79 |
| UGAAUGG | 2.5 |
| AUGGAUU | 1.71 |
| GAGUUAA | 0.29 |
| GACAGCC | -0.539 |
| UCGCAAU | -0.545 |
| AAACACC | -0.6 |
| AGGGUCA | 1.14 |
| CGUGCUG | -0.149 |
| ACCGUUC | -0.948 |
| CUGGUGG | 1.64 |
| GCGUUUA | -0.535 |
| UAUGGGU | 2.81 |
| GCGAAGG | 2.06 |
| UGGUGUG | 2.77 |

| Sequence | RNAcompete 7-mer binding Z-score |
| --- | --- |
| AGGCAGG | 1.8 |
| GAUAUGC | -0.0577 |
| GGGUGAC | 3.04 |
| AGCAUGA | -0.119 |
| UGUGGUU | 1.84 |
| AGGAUGC | 1.03 |
| UGUUGAG | 0.716 |
| AUGGAGG | 4.22 |
| GAGGGGC | 2.44 |
| GACGGGG | 3.13 |
| CCCGAGG | 0.384 |
| UUACGCA | -0.584 |
| GCCAGCG | -0.0544 |
| GAGCGAC | 0.192 |
| UUUUCAU | -0.727 |
| AGAGGGA | 2.09 |
| GGGUGAA | 3.87 |
| AGUAGGC | 0.975 |
| UCCGGCG | -0.275 |
| CUCACUU | -0.925 |
| UGGGUGA | 3.38 |
| GCGGGUA | 2.88 |
| CUGGGGC | 0.901 |

| Sequence | RNAcompete 7-mer binding Z-score |
| --- | --- |
| ACAGGGG | 3.33 |
| UAUGGAA | 1.22 |
| UAGGAGA | 1.94 |
| UGAAGAA | 0.228 |
| GGAGUUG | 2.64 |
| AUGGUGA | 2.6 |
| AAAUGGA | 3.63 |
| ACAACCA | -0.464 |
| GAGGUGG | 3.35 |
| UGGGGGA | 3.71 |
| CGACCUG | -0.571 |
| CAGCAAC | -0.539 |
| CAAAGGU | 1.15 |
| UGACUCC | -0.652 |
| GACGAAC | -0.181 |
| UGCGGGG | 3.26 |
| UGGGUUA | 3.28 |
| GGGGUUA | 3.21 |
| AGAGCGC | -0.568 |
| GUUUUAC | -0.591 |
| GUAUGGG | 4.25 |
| GCAAAAC | -0.0902 |
